According to the supplement of paper PMC10849652:
About 7,900 targets were measured; listed, in parts, are those with a hit and a random draw of the rest. About 0.6% of all pairs of compound and target were hits. Unmarked numbers belong to inactive results.

What was measured:
Test in all cases: log2 fold change, soluble protein after heating vs DMSO (PISA); higher = thermal stabilisation; K562 cells, 10 uM, 30 min; active = over 0.2 and 3.5 SD of the protein, either way, in both replicates (recomputed)
[1] = compound: COC1=CC=C(C=C1)CN2C=CC3=C2C=C(C=C3)C(=O)NO
Outline: (§1)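 Values are thermal stability changes relative to control samples and are taken from duplicates. They are stated as log2 fold changes. Before quantification by TMTpro 16plex LC-MS/MS with equalised channel sums, K562 cells at 2×10^6 cells/mL were treated with 10 μM compound for 30 min, heated in aliquots for 3 min across 48°C-58°C, pooled, extracted in PBS with 0.5% NP-40 at 4°C, and centrifuged at 21,000xg for 90 min to give the soluble supernatant.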

filanesib = compound: CON(C)C(=O)N1N=C(c2cc(F)ccc2F)S[C@@]1(CCCN)c1ccccc1 [filanesib]
Outline: as §1

zotarolimus = compound: CO[C@H]1C[C@@H]2CC[C@@H](C)[C@@](O)(O2)C(=O)C(=O)N2CCCC[C@H]2C(=O)O[C@H]([C@H](C)C[C@@H]2CC[C@H](n3cnnn3)[C@H](OC)C2)CC(=O)[C@H](C)/C=C(\C)[C@@H](O)[C@@H](OC)C(=O)[C@H](C)C[C@H](C)/C=C/C=C/C=C/1C [zotarolimus]
Outline: as §1

idasanutlin = compound: COc1cc(C(=O)O)ccc1NC(=O)[C@@H]1N[C@@H](CC(C)(C)C)[C@](C#N)(c2ccc(Cl)cc2F)[C@H]1c1cccc(Cl)c1F [idasanutlin]
Outline: as §1

alisertib = compound: COc1cc(Nc2ncc3c(n2)-c2ccc(Cl)cc2C(c2c(F)cccc2OC)=NC3)ccc1C(=O)O [alisertib]
Outline: as §1

[2] = compound: COc1cc2nc(-c3cc(F)ccc3O)nc(N[C@@H]3CNC[C@H]3C(C)(C)O)c2cc1OC
Outline: as §1

gefitinib = compound: COc1cc2ncnc(Nc3ccc(F)c(Cl)c3)c2cc1OCCCN1CCOCC1 [gefitinib]
Outline: as §1

[3] = compound: COc1cccc2cc(-c3nc([C@H]4CC[C@H](C(=O)O)CC4)n4ncnc(N)c34)[nH]c12
Outline: as §1

lapatinib = compound: CS(=O)(=O)CCNCc1ccc(-c2ccc3ncnc(Nc4ccc(OCc5cccc(F)c5)c(Cl)c4)c3c2)o1 [lapatinib]
Outline: as §1

pictilisib = compound: CS(=O)(=O)N1CCN(Cc2cc3nc(-c4cccc5[nH]ncc45)nc(N4CCOCC4)c3s2)CC1 [pictilisib]
Outline: as §1

[4] = compound: CS(=O)(=O)c1ccc(-c2cnc(N)c(C(=O)Nc3ccccc3)n2)cc1
Outline: as §1

crizotinib = compound: C[C@@H](Oc1cc(-c2cnn(C3CCNCC3)c2)cnc1N)c1c(Cl)ccc(F)c1Cl [crizotinib]
Outline: as §1

[5] = compound: C[C@@H]1COCCN1C2=NC(=NC(=C2)C3(CC3)S(=O)(=O)C)C4=C5C=CNC5=CC=C4
Outline: as §1

[6] = compound: C[C@H](C1=CC=C(C=C1)C(=O)NC2=C3C=CNC3=NC=C2)N
Outline: as §1

duvelisib = compound: C[C@H](Nc1ncnc2nc[nH]c12)c1cc2cccc(Cl)c2c(=O)n1-c1ccccc1 [duvelisib]
Outline: as §1

gandotinib = compound: Cc1cc(Nc2cc(CN3CCOCC3)c3nc(C)c(Cc4ccc(Cl)cc4F)n3n2)n[nH]1 [gandotinib]
Outline: as §1

tozasertib = compound: Cc1cc(Nc2cc(N3CCN(C)CC3)nc(Sc3ccc(NC(=O)C4CC4)cc3)n2)n[nH]1 [tozasertib]
Outline: as §1

[7] = compound: Cc1cc(SCc2sc(-c3ccc(C(F)(F)F)cc3)nc2C)ccc1OCC(=O)O
Outline: as §1

doramapimod = compound: Cc1ccc(-n2nc(C(C)(C)C)cc2NC(=O)Nc2ccc(OCCN3CCOCC3)c3ccccc23)cc1 [doramapimod]
Outline: as §1

ispinesib = compound: Cc1ccc(C(=O)N(CCCN)[C@@H](c2nc3cc(Cl)ccc3c(=O)n2Cc2ccccc2)C(C)C)cc1 [ispinesib]
Outline: as §1

Sequence of UniProt Q9NQH7 (Q9NQH7 whole entry, looked up): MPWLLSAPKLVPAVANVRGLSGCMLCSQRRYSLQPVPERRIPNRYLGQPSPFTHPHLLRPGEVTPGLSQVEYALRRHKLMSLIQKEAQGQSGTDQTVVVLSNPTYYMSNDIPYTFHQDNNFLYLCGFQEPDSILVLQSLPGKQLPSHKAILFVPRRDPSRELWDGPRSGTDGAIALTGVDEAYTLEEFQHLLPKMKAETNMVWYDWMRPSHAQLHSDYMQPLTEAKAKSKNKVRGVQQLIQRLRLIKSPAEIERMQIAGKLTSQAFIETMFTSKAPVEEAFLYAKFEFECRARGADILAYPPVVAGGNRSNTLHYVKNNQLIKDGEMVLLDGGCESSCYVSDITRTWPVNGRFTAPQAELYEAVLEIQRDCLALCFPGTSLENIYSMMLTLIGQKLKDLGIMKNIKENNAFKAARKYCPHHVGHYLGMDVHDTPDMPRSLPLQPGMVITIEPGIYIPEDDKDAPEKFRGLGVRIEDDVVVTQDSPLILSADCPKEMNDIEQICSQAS
Sequence of UniProt O43592 (O43592 whole entry, looked up): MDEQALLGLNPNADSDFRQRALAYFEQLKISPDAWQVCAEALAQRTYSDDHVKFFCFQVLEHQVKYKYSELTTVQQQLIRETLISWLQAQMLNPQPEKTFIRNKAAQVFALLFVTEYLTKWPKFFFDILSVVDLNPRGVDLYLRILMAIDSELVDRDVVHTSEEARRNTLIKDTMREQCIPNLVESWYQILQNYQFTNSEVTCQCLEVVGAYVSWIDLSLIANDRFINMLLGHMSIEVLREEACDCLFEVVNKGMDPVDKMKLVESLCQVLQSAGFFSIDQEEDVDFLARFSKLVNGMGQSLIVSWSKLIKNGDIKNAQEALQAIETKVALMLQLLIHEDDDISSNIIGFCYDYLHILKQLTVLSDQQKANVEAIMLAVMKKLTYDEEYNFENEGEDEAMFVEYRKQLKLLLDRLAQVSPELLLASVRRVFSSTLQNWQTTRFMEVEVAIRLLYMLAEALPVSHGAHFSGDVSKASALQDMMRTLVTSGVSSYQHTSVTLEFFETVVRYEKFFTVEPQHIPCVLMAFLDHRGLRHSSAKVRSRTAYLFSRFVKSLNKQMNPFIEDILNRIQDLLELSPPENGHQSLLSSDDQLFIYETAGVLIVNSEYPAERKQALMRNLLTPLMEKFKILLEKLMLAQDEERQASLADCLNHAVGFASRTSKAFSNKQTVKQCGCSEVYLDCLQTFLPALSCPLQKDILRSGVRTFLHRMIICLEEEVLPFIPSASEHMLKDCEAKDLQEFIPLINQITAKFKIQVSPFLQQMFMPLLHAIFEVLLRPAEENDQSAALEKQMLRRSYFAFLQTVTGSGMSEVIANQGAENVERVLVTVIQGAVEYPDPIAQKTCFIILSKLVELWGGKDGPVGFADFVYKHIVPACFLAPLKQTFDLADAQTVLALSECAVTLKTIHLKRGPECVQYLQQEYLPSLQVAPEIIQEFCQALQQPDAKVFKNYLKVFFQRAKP
Sequence of UniProt O14980 (O14980 whole entry, looked up): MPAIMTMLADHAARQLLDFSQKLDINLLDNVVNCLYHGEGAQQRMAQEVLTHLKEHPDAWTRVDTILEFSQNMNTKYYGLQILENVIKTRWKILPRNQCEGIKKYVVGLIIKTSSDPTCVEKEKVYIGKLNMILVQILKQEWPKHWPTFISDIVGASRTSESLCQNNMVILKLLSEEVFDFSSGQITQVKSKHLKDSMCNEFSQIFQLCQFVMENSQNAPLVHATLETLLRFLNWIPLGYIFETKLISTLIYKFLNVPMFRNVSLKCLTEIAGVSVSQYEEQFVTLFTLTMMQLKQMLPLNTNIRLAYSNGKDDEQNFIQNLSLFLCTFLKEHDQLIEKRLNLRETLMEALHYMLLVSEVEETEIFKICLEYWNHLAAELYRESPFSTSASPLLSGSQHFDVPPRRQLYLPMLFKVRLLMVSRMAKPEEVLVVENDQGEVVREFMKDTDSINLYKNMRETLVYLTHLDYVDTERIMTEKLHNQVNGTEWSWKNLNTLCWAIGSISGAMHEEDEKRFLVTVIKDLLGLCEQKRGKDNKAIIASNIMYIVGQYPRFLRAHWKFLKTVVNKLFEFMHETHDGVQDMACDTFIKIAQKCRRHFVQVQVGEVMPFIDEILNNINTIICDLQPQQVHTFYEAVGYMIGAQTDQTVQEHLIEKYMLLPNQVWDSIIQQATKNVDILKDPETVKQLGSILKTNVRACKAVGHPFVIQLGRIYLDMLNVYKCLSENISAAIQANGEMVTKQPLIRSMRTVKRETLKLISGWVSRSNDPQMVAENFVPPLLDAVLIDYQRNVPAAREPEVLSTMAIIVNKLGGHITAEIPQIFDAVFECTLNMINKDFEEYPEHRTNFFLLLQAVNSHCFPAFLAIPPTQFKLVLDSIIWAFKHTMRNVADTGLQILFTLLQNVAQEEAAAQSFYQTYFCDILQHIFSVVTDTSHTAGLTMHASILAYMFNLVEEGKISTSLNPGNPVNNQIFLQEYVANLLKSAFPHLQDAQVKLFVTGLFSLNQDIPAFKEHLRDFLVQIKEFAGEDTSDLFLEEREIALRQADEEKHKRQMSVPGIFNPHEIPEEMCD
Sequence of UniProt Q8NDZ6 (Q8NDZ6 whole entry, looked up): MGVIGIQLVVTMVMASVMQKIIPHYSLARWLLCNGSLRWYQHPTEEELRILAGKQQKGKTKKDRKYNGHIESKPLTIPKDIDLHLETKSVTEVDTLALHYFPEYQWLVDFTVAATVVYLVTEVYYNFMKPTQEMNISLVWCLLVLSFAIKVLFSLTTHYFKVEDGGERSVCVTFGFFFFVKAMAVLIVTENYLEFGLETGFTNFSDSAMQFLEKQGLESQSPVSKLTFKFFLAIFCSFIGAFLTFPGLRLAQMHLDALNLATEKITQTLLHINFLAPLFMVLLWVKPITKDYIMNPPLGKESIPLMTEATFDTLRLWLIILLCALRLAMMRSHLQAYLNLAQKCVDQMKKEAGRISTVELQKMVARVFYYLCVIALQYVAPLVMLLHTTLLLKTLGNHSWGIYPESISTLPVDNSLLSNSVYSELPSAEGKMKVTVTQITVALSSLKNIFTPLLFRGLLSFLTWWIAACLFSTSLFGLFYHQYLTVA
Sequence of UniProt Q8NCE0 (Q8NCE0 whole entry, looked up): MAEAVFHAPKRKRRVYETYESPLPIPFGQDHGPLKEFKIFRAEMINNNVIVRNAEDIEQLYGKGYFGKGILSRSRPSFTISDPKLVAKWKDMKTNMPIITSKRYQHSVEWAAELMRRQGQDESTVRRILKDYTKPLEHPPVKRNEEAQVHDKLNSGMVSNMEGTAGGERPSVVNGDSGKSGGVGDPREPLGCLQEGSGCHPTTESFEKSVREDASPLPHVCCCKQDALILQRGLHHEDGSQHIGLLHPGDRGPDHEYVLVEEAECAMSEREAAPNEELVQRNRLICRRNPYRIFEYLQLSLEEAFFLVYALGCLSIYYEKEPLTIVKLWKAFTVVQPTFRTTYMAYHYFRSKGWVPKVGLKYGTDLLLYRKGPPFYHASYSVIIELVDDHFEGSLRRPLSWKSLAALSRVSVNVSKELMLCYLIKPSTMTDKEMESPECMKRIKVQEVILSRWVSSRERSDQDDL
Sequence of UniProt Q01081 (Q01081 whole entry, looked up): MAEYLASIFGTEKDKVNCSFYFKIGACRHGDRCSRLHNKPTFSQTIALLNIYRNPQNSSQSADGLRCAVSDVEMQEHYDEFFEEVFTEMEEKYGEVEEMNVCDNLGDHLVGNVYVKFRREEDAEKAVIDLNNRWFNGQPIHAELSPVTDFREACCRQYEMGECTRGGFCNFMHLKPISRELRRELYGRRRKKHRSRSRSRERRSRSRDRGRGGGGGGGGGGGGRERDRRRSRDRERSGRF
Sequence of UniProt Q99986 (Q99986 whole entry, looked up): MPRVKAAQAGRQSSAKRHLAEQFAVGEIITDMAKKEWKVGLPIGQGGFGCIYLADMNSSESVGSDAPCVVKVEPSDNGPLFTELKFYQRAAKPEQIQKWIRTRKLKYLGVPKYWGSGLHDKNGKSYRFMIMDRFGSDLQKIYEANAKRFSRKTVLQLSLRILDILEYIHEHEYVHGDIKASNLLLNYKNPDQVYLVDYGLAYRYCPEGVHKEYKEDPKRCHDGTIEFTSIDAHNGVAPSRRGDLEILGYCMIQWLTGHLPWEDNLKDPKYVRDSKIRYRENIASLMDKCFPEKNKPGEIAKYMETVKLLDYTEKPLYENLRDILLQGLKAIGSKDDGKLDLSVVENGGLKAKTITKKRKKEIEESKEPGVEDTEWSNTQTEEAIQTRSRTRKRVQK
Sequence of UniProt Q9UGM6 (Q9UGM6 whole entry, looked up): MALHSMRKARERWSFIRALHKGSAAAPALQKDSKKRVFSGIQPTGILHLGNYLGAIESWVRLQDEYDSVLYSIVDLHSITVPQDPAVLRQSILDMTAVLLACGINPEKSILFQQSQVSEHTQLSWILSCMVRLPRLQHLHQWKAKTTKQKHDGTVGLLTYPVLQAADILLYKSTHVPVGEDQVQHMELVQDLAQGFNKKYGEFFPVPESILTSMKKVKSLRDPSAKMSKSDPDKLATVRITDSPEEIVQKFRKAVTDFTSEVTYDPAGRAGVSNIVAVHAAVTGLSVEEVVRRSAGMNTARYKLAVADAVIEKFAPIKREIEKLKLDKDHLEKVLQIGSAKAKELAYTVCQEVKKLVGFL
Sequence of UniProt Q86Y07 (Q86Y07 whole entry, looked up): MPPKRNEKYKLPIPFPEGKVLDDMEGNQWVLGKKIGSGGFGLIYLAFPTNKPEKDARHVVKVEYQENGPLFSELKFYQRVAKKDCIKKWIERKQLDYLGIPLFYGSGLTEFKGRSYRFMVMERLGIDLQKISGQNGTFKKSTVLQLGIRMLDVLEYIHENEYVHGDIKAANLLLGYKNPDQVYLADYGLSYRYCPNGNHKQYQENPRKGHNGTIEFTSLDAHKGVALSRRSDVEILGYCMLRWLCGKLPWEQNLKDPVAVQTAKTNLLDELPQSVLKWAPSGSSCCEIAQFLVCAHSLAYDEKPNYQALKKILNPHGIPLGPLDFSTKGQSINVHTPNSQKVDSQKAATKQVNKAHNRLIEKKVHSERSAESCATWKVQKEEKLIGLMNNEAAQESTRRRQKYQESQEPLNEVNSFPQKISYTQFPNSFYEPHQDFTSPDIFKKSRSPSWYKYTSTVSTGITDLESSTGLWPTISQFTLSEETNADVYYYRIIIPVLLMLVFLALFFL

Target	log2 fold change [1]	log2 fold change (filanesib)	log2 fold change (zotarolimus)	log2 fold change (idasanutlin)	log2 fold change (alisertib)	log2 fold change [2]	log2 fold change (gefitinib)	log2 fold change [3]	log2 fold change (lapatinib)	log2 fold change (pictilisib)	log2 fold change [4]	log2 fold change (crizotinib)	log2 fold change [5]	log2 fold change [6]	log2 fold change (duvelisib)	log2 fold change (gandotinib)	log2 fold change (tozasertib)	log2 fold change [7]	log2 fold change (doramapimod)	log2 fold change (ispinesib)
TMEM164 (UniProt Q5U3C3)	0.045	-0.306	-0.039	-0.031	0.211	0.098	-0.013	0.198	-0.06	0.008	0	-0.036	0.139	0.05	0.601 (active)	-0.204	0.031	0.027	0.091	–
WDR43 (UniProt Q15061)	-0.014	-0.019	-0.017	-0.072	-0.061	0.058	-0.006	0.042	-0.025	0.06	0.008	0.08	0.016	-0.051	0.062	0.009	-0.012	-0.053	-0.035	0.081
XPNPEP3 (UniProt Q9NQH7)	-0.12	-0.082	-0.021	-0.032	-0.011	0.027	-0.002	0.078	-0.024	0.027	0.06	-0.013	0.011	-0.001	0.059	-0.033	-0.034	0.034	0.065	-0.046
TMEM161B (UniProt Q8NDZ6)	-0.055	-0.008	-0.035	-0.16	0.006	0.013	0.087	-0.015	-0.056	0.097	0.026	-0.096	0.004	0.002	0.128	-0.156	0.063	0.11	-0.024	-0.055
TPP1 (UniProt O14773)	0.024	-0.175	0	-0.008	0.168	-0.072	-0.039	0.087	-0.026	0.011	0.025	-0.371 (active)	0.022	-0.026	0.056	0.049	-0.009	-0.016	0.008	-0.189
VDAC1 (UniProt P21796)	0	-0.036	-0.01	-0.004	-0.033	-0.023	-0.007	0.052	0	0.002	0	0.076	-0.004	-0.063	-0.002	0.017	0	-0.031	-0.024	0.034
TSEN2 (UniProt Q8NCE0)	0.018	0.043	0	-0.065	-0.075	0.077	0.028	0.114	-0.015	0.013	-0.198	0.052	0.014	0	0.049	-0.127	-0.048	0.056	-0.057	-0.074
TMEM192 (UniProt Q8IY95)	-0.036	-0.162	-0.047	0.037	-0.048	-0.009	-0.047	0.099	-0.02	0.038	0.074	-0.45 (active)	0.043	0.04	0.026	0.059	-0.008	-0.022	0.024	-0.318 (active)
WASHC2A (UniProt Q641Q2)	0.007	0.019	-0.053	0.063	-0.065	-0.011	-0.009	-0.005	0.02	0.038	0.025	-0.28 (active)	-0.033	0.137	-0.061	0.012	0.062	-0.047	0.062	-0.229
U2AF1 isoform 2 (UniProt Q01081)	0.165	0.034	0.043	0.055	-0.019	0.06	0.036	0.045	0	0.069	-0.046	0.067	0.03	-0.134	0.044	-0.005	0.05	0.114	-0.143	0
WARS2 (UniProt Q9UGM6)	-0.072	-0.089	-0.034	0.014	-0.025	0.062	-0.035	0	-0.127	0.037	-0.062	0.09	0.065	0.027	0.079	0.006	-0.001	0.04	0.017	-0.085
XPO5 (UniProt Q9HAV4)	0.019	-0.122	0.023	-0.055	-0.008	-0.068	-0.008	-0.052	-0.004	-0.034	-0.008	-0.052	0.021	-0.026	0.007	-0.192	0.03	0.064	-0.043	-0.079
VRK1 (UniProt Q99986)	0.098	-0.07	-0.123	-0.119	0.06	0.316	-0.018	-0.003	-0.059	0.086	0.055	-0.11	0.126	0.444 (active)	0.168	-0.067	-0.096	0.161	-0.075	-0.077
XPO1 (UniProt O14980)	0.074	-0.121	0.004	-0.123	-0.003	0.023	-0.032	0.001	-0.023	-0.071	-0.016	-0.138	0.089	0.006	-0.024	-0.223	0.027	0.094	-0.034	-0.081
VRK2 (UniProt Q86Y07)	-0.009	0.075	0	-0.066	0.042	0.003	0.018	-0.027	-0.003	-0.06	0.048	-0.16	0.015	0.472 (active)	-0.01	-0.08	-0.057	0.012	0.026	-0.115
XPOT (UniProt O43592)	0.011	-0.052	0.022	-0.073	-0.059	0.033	-0.023	-0.046	-0.028	0.023	0.009	-0.123	0.024	-0.001	0.005	-0.177	0.15	0.068	-0.011	-0.12
